Among the data in PubChem BioAssay (Tox21) are Potency and outcome values, retold here.

Test [1] is described as follows: Nuclear factor erythroid 2-related factor 2/antioxidant responsive element (Nrf2/ARE) small molecule agonists: qHTS cell viability counter screen in human keratinocytes (AID 1919968; active = well fitted curve in the direction sought with a large enough effect in the repeat runs; an effect the other way counts as inactive or inconclusive; note: nearly all actives have a fitted effect of over 55% in size; note: potency is the fitted concentration of half-maximal effect). The essentials: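 Seed 1,500 KeratinoSens cells per well, then incubate 5 h at 37 C/5% CO2. Add compounds in DMSO and incubate 23 h. Add CellTiter-Fluor, wait 1 h and read fluorescence.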

The nature of test [2]: Nuclear factor erythroid 2-related factor 2/antioxidant responsive element (Nrf2/ARE) small molecule agonists: luciferase reporter gene qHTS assay in human keratinocytes (AID 1919969). Note: nearly all actives have a fitted effect of over 35% in size. Note: potency is the fitted concentration of half-maximal effect.
For test [3], the target named is Gonadotropin-releasing hormone receptor (Homo sapiens) (UniProt P30968). Nature of the test: Human gonadotropin-releasing hormone receptor (GnRHR) small molecule agonists, calcium flux assay in GnRHR-HEK293 cells (AID 1920063). Note: nearly all actives have a fitted effect of over 35% in size. The essentials: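 Cells: HEK293 stably expressing human GnRHR. Steps: overnight (18 h) culture, 1 h calcium dye loading at 37 C, compound addition, kinetic fluorescence read at 480/540 nm. Each compound tested at 15 concentrations in triplicate.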
Gonadotropin-releasing hormone receptor (Homo sapiens), sequence (P30968 whole entry, looked up): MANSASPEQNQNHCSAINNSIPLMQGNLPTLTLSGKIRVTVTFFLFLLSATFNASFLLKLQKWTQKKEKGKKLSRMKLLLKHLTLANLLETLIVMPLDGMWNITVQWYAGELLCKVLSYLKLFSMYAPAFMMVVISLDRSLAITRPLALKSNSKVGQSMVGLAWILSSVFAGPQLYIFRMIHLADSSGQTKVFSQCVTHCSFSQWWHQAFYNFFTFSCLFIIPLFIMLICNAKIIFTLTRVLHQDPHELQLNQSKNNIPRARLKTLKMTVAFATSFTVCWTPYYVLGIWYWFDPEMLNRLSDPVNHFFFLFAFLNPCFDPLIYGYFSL

Test [4] has as its target KiSS-1 receptor (Homo sapiens) (UniProt Q969F8). Nature of the test: Human kisspeptin (KISS1R) small molecule agonists, calcium flux assay in KISS1R-HEK293 cells (AID 1920064; active = well fitted curve in the direction sought with a large enough effect in the repeat runs; an effect the other way counts as inactive or inconclusive). The essentials:
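Cells plated and incubated 18 h; dye added, 1 h at 37 C; compounds in DMSO pinned in; signal read at 480/540 nm every second for 3 min. Each compound tested at 15 concentrations in triplicate.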

Test [5] in a line: G protein-coupled receptor (GPCR) small molecule agonists, calcium flux assay: HEK293 wild type cell line counter screen (AID 1920065). Put shortly:
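Counter-screen of the Tox21 10K library for non-specific calcium release: dye-loaded cells received compounds in DMSO and were monitored by kinetic fluorescence (480/540 nm, 3 min). Fifteen concentrations, run in triplicate.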

Test [6] is described as follows: p53 small molecule agonists, cell-based qHTS assay with human liver microsomes (AID 1963577). Put shortly: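 In this qHTS, p53 response-element beta-lactamase cells receive test compound together with a microsome/NADPH activating system (0.5 mg/mL final each) and are incubated 16 h at 37 C before LiveBLAzer fluorescence detection.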
Test [7] in a line: p53 small molecule agonists, cell-based qHTS assay with rat liver microsomes (AID 1963578). The essentials: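 Agonist mode in p53RE-bla reporter cells, with compounds co-incubated 16 h at 37 C alongside 0.5 mg/mL rat liver microsomes and 0.5 mg/mL NADPH (final), followed by a 2 h LiveBLAzer detection step.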
Test [8] in a line: p53 small molecule agonists, cell-based qHTS assay with human liver microsomes: qHTS cell viability counter screen (AID 1963579). Note: nearly all actives have a fitted effect of over 45% in size. Put shortly: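 Metabolically activated exposure: compounds, human liver microsomes and NADPH (0.5 mg/mL final apiece) were added to p53RE-bla cells seeded 5 h earlier, left 16 h at 37 C, and then assessed for viability by CellTiter-Glo luminescence.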

The nature of test [9]: p53 small molecule agonists, cell-based qHTS assay with rat liver microsomes: qHTS cell viability counter screen (AID 1963580). Note: nearly all actives have a fitted effect of over 45% in size. Put shortly:
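Viability is assessed in parallel with the p53 reporter read: HCT-116 p53RE-bla cells receive compounds plus rat microsomes and NADPH (0.5 mg/mL final apiece), incubate 16 h at 37 C, and then CellTiter-Glo luminescence is recorded.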

Test [10] in a line: p53 small molecule agonists, cell-based qHTS assay: qHTS cell viability counter screen (AID 1963581). Note: nearly all actives have a fitted effect of over 45% in size. Put shortly:
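Cells: HCT-116 with p53 response element-driven beta-lactamase. Treatment: 16 h, 37 C, compounds in DMSO. Read: CellTiter-Glo luminescence after 30 min RT.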

Test [11] has as its target 5-hydroxytryptamine receptor 2A (Homo sapiens) (UniProt P28223). In words: 5-hydroxytryptamine receptor 2A (HTR2A) small molecule agonists, cell-based qHTS assay (AID 1963587). Note: nearly all actives have a fitted effect of over 30% in size. Put shortly: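 CHO cells stably expressing human HTR2A, plated 18 h, loaded with calcium dye 1 h at 37 C. Agonist mode: compounds added and intracellular calcium fluorescence recorded kinetically for 2 min at 1 sec intervals.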

The target in test [12] is Muscarinic acetylcholine receptor M1 (Homo sapiens) (UniProt P11229). Nature of the test: Cholinergic receptor muscarinic 1 (CHRM1) small molecule antagonists, cell-based qHTS assay (AID 1963588). Note: nearly all actives have a fitted effect of over 40% in size. Put shortly: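 CHRM1-CHO calcium-flux assay, antagonist mode. Cells were seeded 18 h, dye-loaded 1 h at 37 C and given compound for 5 min at RT, then acetylcholine was added at 50nM. FDSS fluorescence was read 3 min; 15 concentrations, three runs.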
Muscarinic acetylcholine receptor M1 (Homo sapiens), sequence (P11229 whole entry, looked up): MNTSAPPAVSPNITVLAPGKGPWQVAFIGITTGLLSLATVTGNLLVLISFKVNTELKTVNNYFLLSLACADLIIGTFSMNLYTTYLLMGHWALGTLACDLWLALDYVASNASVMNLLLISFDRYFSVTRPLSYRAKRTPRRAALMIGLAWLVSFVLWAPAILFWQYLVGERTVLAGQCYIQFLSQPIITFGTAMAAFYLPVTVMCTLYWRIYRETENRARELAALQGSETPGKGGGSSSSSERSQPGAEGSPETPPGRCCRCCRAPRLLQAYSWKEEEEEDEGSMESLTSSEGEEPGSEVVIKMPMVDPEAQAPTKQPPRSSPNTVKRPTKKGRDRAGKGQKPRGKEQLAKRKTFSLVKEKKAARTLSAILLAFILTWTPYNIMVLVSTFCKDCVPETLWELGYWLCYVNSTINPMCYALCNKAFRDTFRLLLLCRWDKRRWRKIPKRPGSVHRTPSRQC

For test [13] the target is unchanged. In words: Cholinergic receptor muscarinic 1 (CHRM1) small molecule agonists, cell-based qHTS assay (AID 1963589). Note: nearly all actives have a fitted effect of over 35% in size. Put shortly: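 Agonist-mode qHTS in CHO cells stably carrying human muscarinic M1. Intracellular calcium is tracked by fluorescence every second after compound transfer; each compound runs at 15 concentrations in three independent runs.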
A short description of test [14]: cAMP Responsive Elements (CRE) small molecule agonists, cell-based qHTS assay (AID 1963590). Put shortly:
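Agonist mode qHTS in CRE-bla HEK 293T cells: compounds dosed from DMSO for 3 h at 37 C/5% CO2, followed by LiveBLAzer B/G FRET substrate for 2 h at room temperature.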

Test [15] can be described thus: cAMP Responsive Elements (CRE) small molecule antagonists, cell-based qHTS assay (AID 1963591; active = well fitted inhibition curve with a large enough effect in the signal ratio in the repeat runs, not every such curve was filed as active; the % refers to the signal ratio). The essentials: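 Antagonist mode: test compounds are co-incubated with the adenylyl cyclase activator NKH477 (0.25 uM final) on CRE-bla HEK293T cells for 3 h at 37 °C, followed by LiveBLAzer substrate loading.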
The target in test [16] is Beta-2 adrenergic receptor (Homo sapiens) (UniProt P07550). Nature of the test: Adrenergic beta2 receptor (ADRB2) small molecule antagonists, cell-based qHTS assay (AID 1963592). Note: series mostly up to about 92 µM; nearly all actives have a fitted effect of over 50% in size. Put shortly:
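Cells (CHO, stable ADRB2 overexpression) incubated 18-20hr at 37C; compounds added from DMSO; agonist mix (1nM isoproterenol, 100uM IBMX, 25uM Ro-20-1724) added; 0.5hr RT; d2-cAMP and anti-cAMP-cryptate added; 1hr RT; 665/615 nm read.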

For test [17] the target is unchanged. Nature of the test: Adrenergic beta2 receptor (ADRB2) small molecule agonists, cell-based qHTS assay (AID 1963593).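 Note: CHO cells stably overexpressing human ADRB2.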 Put shortly: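 CHO cells stably over-expressing ADRB2 were plated overnight at 37C, then dosed with compounds plus a stimulation mix containing 100uM IBMX and 25uM Ro-20-1724 for 0.5hr at room temperature. cAMP was measured by HTRF competition, 1hr.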

Test [18] deals with D(2) dopamine receptor (Homo sapiens) (UniProt P14416). Nature of the test: Dopamine D2 receptor (DRD2) small molecule agonists, cell-based qHTS assay (AID 1963594). Note: nearly all actives have a fitted effect of over 35% in size. The essentials: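 HEK293 cells stably expressing human DRD2, pre-treated with PDE inhibitor Ro20-1724 (0.1 mM final) and compound 10 min at room temperature, then stimulated with NKH477 (200nM […]) for 30 min. cAMP read by HTRF (665/620 nm).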
D(2) dopamine receptor (Homo sapiens), sequence (P14416 whole entry, looked up): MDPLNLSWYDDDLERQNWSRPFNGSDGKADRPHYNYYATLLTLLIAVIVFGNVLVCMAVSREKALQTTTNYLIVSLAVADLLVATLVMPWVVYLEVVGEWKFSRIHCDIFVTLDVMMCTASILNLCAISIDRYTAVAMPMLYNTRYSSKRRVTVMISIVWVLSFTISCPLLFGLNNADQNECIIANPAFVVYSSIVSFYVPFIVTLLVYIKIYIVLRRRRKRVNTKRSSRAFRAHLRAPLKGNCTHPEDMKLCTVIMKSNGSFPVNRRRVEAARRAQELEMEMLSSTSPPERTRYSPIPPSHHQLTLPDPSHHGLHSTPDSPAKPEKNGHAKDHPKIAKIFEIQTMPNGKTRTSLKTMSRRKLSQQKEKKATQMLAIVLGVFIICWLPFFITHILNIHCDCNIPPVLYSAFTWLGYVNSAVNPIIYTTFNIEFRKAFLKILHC

For test [19] the target is unchanged. Nature of the test: Dopamine D2 receptor (DRD2) small molecule antagonists, cell-based qHTS assay (AID 1963595; active = well fitted inhibition curve with a large enough effect in the signal ratio in the repeat runs, with a control signal flat; the % refers to the signal ratio). The essentials: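 DRD2-HEK293; 0.1 mM Ro20-1724; cpd 10 min RT; NKH477 200 nM + quinpirole 12 nM, 30 min RT; HTRF cAMP (cAMP-d2/anti-cAMP cryptate), 665/620 nm ratio after 1 h.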

SMILES strings stand for the structures. Results filed as inconclusive are left out. The source made the active and inactive calls. Unless noted, calls come from the whole dose curve.

KiSS-1 receptor (Homo sapiens), sequence (Q969F8 whole entry, looked up): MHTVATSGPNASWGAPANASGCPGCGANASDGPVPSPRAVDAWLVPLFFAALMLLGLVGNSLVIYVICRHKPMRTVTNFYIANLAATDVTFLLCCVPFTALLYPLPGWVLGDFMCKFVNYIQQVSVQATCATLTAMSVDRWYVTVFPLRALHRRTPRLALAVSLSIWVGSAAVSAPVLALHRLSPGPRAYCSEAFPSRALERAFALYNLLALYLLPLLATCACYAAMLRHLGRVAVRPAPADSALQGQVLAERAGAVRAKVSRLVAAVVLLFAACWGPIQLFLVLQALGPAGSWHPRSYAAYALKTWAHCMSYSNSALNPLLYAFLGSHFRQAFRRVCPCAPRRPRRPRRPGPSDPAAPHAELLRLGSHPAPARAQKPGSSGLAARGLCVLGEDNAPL
5-hydroxytryptamine receptor 2A (Homo sapiens), sequence (P28223 whole entry, looked up): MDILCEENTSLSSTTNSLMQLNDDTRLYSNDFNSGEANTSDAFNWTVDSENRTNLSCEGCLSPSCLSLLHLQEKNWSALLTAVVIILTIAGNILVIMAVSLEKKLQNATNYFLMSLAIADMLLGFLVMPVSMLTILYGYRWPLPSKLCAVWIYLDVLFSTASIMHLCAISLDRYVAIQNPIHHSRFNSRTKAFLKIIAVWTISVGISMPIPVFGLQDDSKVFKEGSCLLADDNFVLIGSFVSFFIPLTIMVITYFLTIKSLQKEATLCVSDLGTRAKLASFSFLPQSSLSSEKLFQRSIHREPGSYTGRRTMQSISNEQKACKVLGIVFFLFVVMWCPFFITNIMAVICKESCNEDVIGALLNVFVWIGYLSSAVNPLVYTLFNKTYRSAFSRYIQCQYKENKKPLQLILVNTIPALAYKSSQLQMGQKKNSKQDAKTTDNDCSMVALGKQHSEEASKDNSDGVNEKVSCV
Beta-2 adrenergic receptor (Homo sapiens), sequence (P07550 whole entry, looked up): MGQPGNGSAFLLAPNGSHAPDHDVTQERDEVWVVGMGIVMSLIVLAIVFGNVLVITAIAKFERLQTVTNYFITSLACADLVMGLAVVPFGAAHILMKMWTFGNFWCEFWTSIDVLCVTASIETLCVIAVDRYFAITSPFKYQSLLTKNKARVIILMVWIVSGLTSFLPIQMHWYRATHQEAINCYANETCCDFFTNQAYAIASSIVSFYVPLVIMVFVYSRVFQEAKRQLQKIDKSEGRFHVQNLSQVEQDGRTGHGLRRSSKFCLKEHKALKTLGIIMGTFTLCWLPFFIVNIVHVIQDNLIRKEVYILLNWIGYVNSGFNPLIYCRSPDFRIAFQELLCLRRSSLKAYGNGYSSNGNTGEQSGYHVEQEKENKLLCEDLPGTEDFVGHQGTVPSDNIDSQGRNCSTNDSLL

Turning to `C[C@]12CCC(=O)C=C1CC[C@@H]1[C@@H]2[C@@H](O)C[C@@]2(C)[C@H]1CC[C@]2(O)C(=O)COC(=O)CCC(=O)O`, the Potency result in [1], in [2], in test [3], in test [6], in test [7] and in test [8] was “inactive” in each case. Besides, the Potency result in test [9], in test [10], in test [11], in test [12], in test [13] and in [14] was “inactive” in each case. Also, the Potency entry in [15], in test [16], in [17], in [18] and in test [19] was “inactive” each time. The outcome in [4] and in test [5] was inactive.
As for `CC(=O)CC(=O)Nc1ccc(C)cc1C`, the Potency entry in [1], in test [2], in test [3], in test [6], in test [7] and in test [8] was “inactive” in each case. The Potency result in [9], in test [10], in [11], in test [12], in test [13] and in test [14] was “inactive” throughout. Besides, the Potency result in test [16], in test [17], in [18] and in test [19] was “inactive” each time. Also, the result in test [4] and in test [5] was inactive.
Regarding `CCOc1ccc(NC(=O)OC(C)C)cc1OCC`, the Potency result in test [1], in test [2], in test [3], in [6], in test [7] and in [8] was “inactive” in each case. For the same compound, the Potency result in [9], in [10], in [11], in [12], in test [13] and in [14] was “inactive” in each case. Besides, the Potency entry in test [15], in [18] and in test [19] was “inactive” each time. Moreover, the outcome in test [4] and in [5] was inactive.
On to `O=C(OCC1CO1)C1CCCCC1C(=O)OCC1CO1` (stereo not given), for which the Potency result in [1], in test [3], in test [6], in test [7], in [8] and in [9] was “inactive” throughout. Further, the Potency result in test [10], in [11], in [12], in test [13], in [16] and in [19] was “inactive” throughout. In addition, the Potency in test [2] is 68.7 µM (active). For the same compound, the outcome in test [4] and in [5] was inactive.
`NNc1nc(-c2ccc([N+](=O)[O-])cc2)cs1`: the Potency in [1] and in test [2] was 30.6 µM (active) throughout. Further, the Potency result in test [3], in test [6], in test [7], in test [8], in test [9] and in test [10] was “inactive” each time. Besides, the Potency entry in test [11], in [12], in test [13], in test [17] and in [19] was “inactive” each time. In addition, the outcome in test [4] and in test [5] was inactive.
On to `C=C/C(C)=C/C/C=C(\C)CCC=C(C)C`, for which the Potency result in test [1], in test [3], in test [6], in test [7], in [8] and in test [9] was “inactive” each time. Moreover, the Potency entry in test [10], in [11], in test [12], in test [13], in [16] and in test [17] was “inactive” in each case. The Potency entry in test [18] and in test [19] was “inactive” each time. For the same compound, in test [2], the Potency is 68.6 µM (active). For the same compound, the result in test [4] and in test [5] was inactive.
Regarding `C[Si](C)(CCCN)O[Si](C)(C)CCCN`, the Potency entry in [1], in test [2], in test [3], in [6], in [7] and in test [8] was “inactive” in each case. The Potency result in test [9], in test [10], in test [11], in [12], in test [13] and in test [14] was “inactive” throughout. For the same compound, the Potency result in [15], in test [16], in test [17], in test [18] and in test [19] was “inactive” throughout. In addition, the outcome in test [4] and in test [5] was inactive.
